Data: the supplement of paper PMC6555819

System: VDR:RXRa (NR concentration 270 nM, RXRa partner concentration 90 nM)
Assay: PBM binding z-score (relative to random genomic background probes); higher = stronger binding; sequences stand for … in GC…GCGATTGACAGCGTAGAATGAAGG
Protocol: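 Protein-binding microarray (Agilent 4x180K custom design, double-stranded 60-nt probes: 5' GC cap, 34-nt variable region, 24-nt constant primer region; full probe sequence given). Purified or IVT nuclear receptor:RXRα heterodimers (3:1 NR:RXRα, mostly 270:90 nM) or homodimers were incubated for 1 h in PBS with 2% milk and no ligand, then detected with Alexa488 antibodies. Fluorescence from o1-orientation probes (~5 replicates averaged) was converted to z-scores against 500 random hg19 background probes. Variable regions are seed direct-repeat (DR0–DR5) sites, all their single-nucleotide variants and half-site ablations.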

| Sequence | PBM binding z-score |
| --- | --- |
| CCTACTGGGCCATCAGGTCATCGATATCAACGTT | 1.77 |
| AGTCTAAGTTCACTAGGTAACGTAAGATTCAGCT | 3.59 |
| GCGACTGGGGGAAAGCAGGTTACCATAAGGTTGG | 0.39 |
| CCTACTGGGCCATCAGGTCATTGAAATCAACGTT | 1.28 |
| ATATCAAGGTGATCGTGAGGTCGTTGATACTAAC | 3.33 |
| CCTTACGGGTCACTGACAGGTTATAGTATTTGGA | 3.85 |
| GCTGCTAGGTCAACTGATGTTCAGCTAAAGCTCG | 1.61 |
| AGAATGAGGTTATTATGATCAGGGAATTGCGGTC | 1.65 |
| CAAACTAGGTAAAGAGGTCAAAGTCCGCTTCCCG | 4.92 |
| AATACAGGGTCGTCGTAGGCCAGAGTACGCACAG | 2.62 |
| ATACCAAGGTGATCGTGAGGTCGTAGATACTAAC | 2.42 |
| TCTCGTTGGTCAAAGGTCACACACTCGAAATGCG | 5.25 |
| GCGACTGGGGCATCAGCACGTTACCATAACTTAA | -0.365 |
| TCTTGTATATCAACAGGAGGTTAAGAAAGATCGA | 1.28 |
| ACTATTAGTTCAGACGAGGGCAACCGATAGGTTG | 2.84 |
| GCTGCTAGGTCAAGTGATGGTCAGCTAAAGCTCG | 1.63 |
| GGTGCTAGGTCAGGTTGGTCAGCTAACGGGTACG | 1.25 |
| ATCTTTAGGTAAAGTTCAGTGAAAGATCGATAGA | 1.7 |
| TCATATAGGTAAAAGGTGATAGTCGGTGTGGTAA | 1.13 |
| TATACAGCGTCAAAGGCCAGAGTACGAATGTCGA | -0.305 |

| Sequence | PBM binding z-score |
| --- | --- |
| TCTTGAAGATCAGCAGGTTAAGAAAGCTGGCCAA | 0.374 |
| GCTAGCTGGCCATTTGGGTCACTCAATGACGGGC | -0.155 |
| CCTAGTTGGTCGGGAGGTCACACACCGGATATGA | 3.78 |
| TTACCAAGGTGGGCTGAGGTCGTTGATCCAACTC | 2.6 |
| ACTATAAGTTGAGACGAGGGCAACCGATAGGTTG | 1.75 |
| AGAACGAGGGCACGCTTAGTTGATAGCAGAGTAG | 1.19 |
| GCTCGGAGGACAATGTCAGAGCTTTGTCCGTAGA | -0.573 |
| CAAACTAGGTCACGAAACGTCAAAGTCGAATGAC | 2.2 |
| TTACCAAGGTGAAAGATCGTTGATGCACGCCTTG | 0.0935 |
| CCTACTGTGCCAAGGTCATTGATCAGTCAAAGCA | 3.52 |
| ATCTCTAGGTAACCTAGTTCAGTGAATGCCGAAC | 1.96 |
| CGTCCAATGTCAAGGTCAGTGAAAGAGACTCGAA | 2.08 |
| ATACCAAGGTGATCGTGAGGTCGTTTATACTAAC | 3.6 |
| CCTAGTTGGTCGAGGTCACACACGCTATAGGTAC | 4.8 |
| TCTGTTAGGTCAACGATGGTCAGCTAATCTGCTA | 2.46 |
| TCATATAGGTAATACAGGTGTAAGTCGGCATCTA | 1.17 |
| TCATATAGGTAAACAGGTGAATGTCCGTAAGTTA | 0.948 |
| TCTTGTAGTTCAACAGGAGGTTAAGAAAGATCGA | 2.57 |
| CCGACTGGGGCATAAGGCTACCATAAGCCAGCCC | -0.694 |
| ACAGACAGGTGAGTGGAGGTAACTCAGCTGGACG | -0.0789 |
